ABCB6 inh 2 – blocks the human ABCB6 transporter. Q9NP58. K562-ABCB6 porphyrin accumulation, flow cytometry, 1 h; hits give low values. fluorescence ratio to DMSO, % at 10 µM. 360,000 tested, 0.19% active. AID 602162;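 active means fluorescence ratio to DMSO below 75%, the collection mean minus 3 SD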;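 further: signal is porphyrin accumulated inside mitochondria; 100% equals median channel fluorescence of DMSO control wells; lower ratio means ABCB6 inhibition with less porphyrin fluorescence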
CendR NRP1 mod – NRP-1/CendR interaction modulation. FAM-RPARPAR peptide binding to NRP-1, fluorescence polarization. inhibition, % at 25 µM. 360,000 tested, 0.85% active;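 active means inhibition or corrected inhibition above about 18%, plus a signal ratio from 0.5 to 1.5, limit read from the data, passing the limit was not always enough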
Target sequence (O14786 whole entry, looked up): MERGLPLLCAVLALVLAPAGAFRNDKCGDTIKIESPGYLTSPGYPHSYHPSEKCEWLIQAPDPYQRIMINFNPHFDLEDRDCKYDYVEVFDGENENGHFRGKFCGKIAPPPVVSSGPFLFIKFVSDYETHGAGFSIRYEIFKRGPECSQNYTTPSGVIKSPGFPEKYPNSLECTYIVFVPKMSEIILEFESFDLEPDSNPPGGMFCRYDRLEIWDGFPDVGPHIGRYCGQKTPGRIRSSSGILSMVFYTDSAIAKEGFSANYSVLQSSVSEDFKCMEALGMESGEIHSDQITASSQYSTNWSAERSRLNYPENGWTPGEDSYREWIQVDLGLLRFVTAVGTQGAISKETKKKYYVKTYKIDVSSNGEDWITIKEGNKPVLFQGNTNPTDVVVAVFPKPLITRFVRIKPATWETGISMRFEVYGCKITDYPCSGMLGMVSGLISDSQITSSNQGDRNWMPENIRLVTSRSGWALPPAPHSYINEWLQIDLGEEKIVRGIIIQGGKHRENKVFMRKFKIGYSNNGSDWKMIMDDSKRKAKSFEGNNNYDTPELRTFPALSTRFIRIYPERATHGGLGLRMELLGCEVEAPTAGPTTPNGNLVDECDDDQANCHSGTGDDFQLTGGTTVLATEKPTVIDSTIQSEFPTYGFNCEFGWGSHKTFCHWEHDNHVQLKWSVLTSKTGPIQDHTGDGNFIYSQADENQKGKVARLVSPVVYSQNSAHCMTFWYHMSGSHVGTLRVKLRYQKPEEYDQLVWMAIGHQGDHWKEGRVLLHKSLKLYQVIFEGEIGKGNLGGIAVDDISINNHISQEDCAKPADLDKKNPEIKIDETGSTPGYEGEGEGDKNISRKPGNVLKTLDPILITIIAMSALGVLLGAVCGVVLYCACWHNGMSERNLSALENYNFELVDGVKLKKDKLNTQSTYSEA
ARNT-TACC3 inh – disrupts binding between human ARNT and TACC3 | Q9Y6A5 | AlphaScreen His-ARNT PAS-B/GST-TACC3 binding, luminescence; TACC3 fragment carries E629A point mutation | inhibition, % at 9.99 µM | 390,000 tested, 0.66% active | AID 623870;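 active means mean inhibition of replicates at least 50% and at least half of replicates each reaching 50%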;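 further: 0% = complete ARNT plus TACC3 wells and 100% = ARNT alone without TACC3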
GSIS activator – primary screen for activators of insulin secretion dependent on glucose, INS-1E cells, GLuc reporter luminescence. INS-1E GLuc reporter insulin secretion, 2-3 h. activation, % at 16.6 µM. 370,000 tested, 0.61% active;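 active means lowest replicate activation of at least 40%, so every replicate reaches that level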;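 further: 0% = median of neutral control wells and 100% = median of IBMX positive control wells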
hiPSC survival – hiPSC single-cell survival enhancement. ATPlite luminescence; 100% = ROCK inhibitor wells, 0% = DMSO. survival enhancement, % at 20 µM. 360,000 tested, 0.044% active; in the data active means survival enhancement above about 18%;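 further: cells exposed to compounds for 16 hours before the ATP read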
The depositor's hits bear a star; / = not tested or not shown; + = active, no number. A selection: hits, their analogues and other compounds. The true share with any hit is near 1.8%.

SMILES	ABCB6 inh 2	CendR NRP1 mod	ARNT-TACC3 inh	GSIS activator	hiPSC survival
Cc1nc(Cc2nnc(SC(C)C(=O)N3c4ccccc4NC(=O)C3(C)C)o2)cs1 (centres undefined)	88	3	/	3	0
OCCN(Cc1ccccc1)Cc1ncccc1O	99	10	24*	-2	2
CCN1CCN(c2ncc(C(=O)N3CCN(c4ccccc4OC)CC3)c3ccccc23)CC1	99	22*	/	13	5
O=C(NCC1OCCc2ccccc21)c1ccc(NC(=O)c2ccccc2Cl)cc1 (centres undefined)	97	-10	6	-10	-1
O=C(NCc1ccc(F)cc1)[C@H]1C[C@H]2C(=O)N3CCC[C@H]3C(=O)N2[C@H]1c1cccc(OCCO)c1	/	/	-22	/	/
Cc1ccccc1/C=C/c1nc2ccccc2c(=O)n1CCc1ccccc1	94	40*	10	-11	-1
COC(=O)c1ccc(Cn2nnc3c(=O)[nH]c(C4CCCN(S(=O)(=O)c5ccc(C)cc5)C4)nc32)cc1 (centres undefined)	102	6	-1	27	0
NC(=O)C1CCN(c2nc(-c3ccccc3C(F)(F)F)cs2)CC1	99	30*	-2	7	1
O=C1N[C@H](Cc2ccccc2)COCc2cn(nn2)CC[C@@H]1Cc1cccc(F)c1	/	/	/	17	/
CC(C)(CO)Cc1cc(C(C)(C)C)c(O)c(C(C)(C)C)c1	93	17*	-1	/	0
CC1(c2nnc(-c3ccc(Cl)cc3)o2)CC(c2cccc(Cl)c2)=NO1 (centres undefined)	95	25*	-1	13	-2
C[C@@H]1CCCCO[C@H](CN(C)S(=O)(=O)c2ccccc2)[C@@H](C)CN([C@H](C)CO)C(=O)c2cc(NS(=O)(=O)c3cn(C)cn3)ccc2O1	/	/	-3	5	/
COc1ccc(C(=O)COC(=O)C(CCSC)NS(=O)(=O)c2ccc(Cl)cc2)cc1 (centres undefined)	99	26*	-5	-18	2
CCN(CC)c1ccc(NC2=C(Cl)C(=O)c3ccccc3C2=O)cc1	92	36*	26	/	-3
O=C(C1CCCCC1)N1CC2(C1)[C@@H](c1ccccc1)[C@@H](CO)N2Cc1ccc(Cl)cc1	/	/	/	-32	/
COc1ccc(-c2cccc(C3CC=CC4C3C(=O)N(Cc3ccccc3)C4c3ccc4ccccc4c3)c2)cc1 (centres undefined)	81	28*	-3	-9	4
O=C(Nc1nc2ccccc2s1)c1cc(-c2ccccc2)nn1-c1ccccc1	99	1	-11	-3	0
O=C(O)c1cccc(S(=O)(=O)NCc2cccs2)c1	109	0	-6	/	-2
O=C(C1CC1)N1C[C@@H]2N[C@H](C1)C2c1ccc(-c2cccc(F)c2)cc1 (some centres undefined)	/	/	/	5	/
COCc1cccc(-c2csc(C(C)(O)c3ccccc3)n2)c1 (centres undefined)	95	41*	/	-23	8
CC(=O)c1c(O)c2cccc3c2n(c1=O)CCC3	93	-8	-3	40*	1
CNC(=O)C(=O)NCC1OCCCN1S(=O)(=O)c1ccc(F)cc1C (centres undefined)	93	27*	-6	44*	0
C[C@H](CO)N1C[C@H](C)[C@@H](CN(C)C(=O)C2CC2)Oc2cc(-c3cccnc3)ccc2S1(=O)=O	/	/	/	-4	/
C[C@H](CO)N1C[C@H](C)[C@@H](CN(C)Cc2ccc(C(=O)Nc3ccccc3N)cc2)Oc2ccc(NC(=O)CCN3CCOCC3)cc2C1=O	/	/	/	19	/
COc1ccc2c3c(n(C)c2c1)[C@H](CO)N(C(=O)Cc1ccccn1)CC31CCN(CC2CCCC2)CC1	/	/	/	3	/
SMILES	ABCB6 inh 2	CendR NRP1 mod	ARNT-TACC3 inh	GSIS activator	hiPSC survival
O=C(NCc1ccc(F)cc1)[C@@H]1[C@@H](CO)[C@@H]2Cn3c(cccc3=O)[C@H]1N2Cc1cccnc1	/	/	17	8	/
CCOc1ccc(N2C(=O)CC(S/C(N)=N/N=C/c3cccs3)C2=O)cc1 (centres undefined)	97	9	1	54*	2
C[C@@H]1CCCCO[C@@H](CN(C)Cc2ccccc2)[C@@H](C)CN([C@H](C)CO)C(=O)c2cc(NC(=O)CCCCCC(=O)Nc3ccccc3N)ccc2O1	/	/	/	27	/
COCCNc1nc(Oc2cncc(Cl)c2)c2sccc2n1	93	23	/	55*	12
COc1cccc(OCCCN2CCC(C(O)(c3ccccc3)c3ccccc3)CC2)c1	/	/	/	9	/
Cc1ccc(-c2csc(N)n2)cc1	103	1	11	/	-1
COc1ccc(NC(=O)/C(Cl)=C(/Cl)S(=O)Cc2ccccc2)cn1 (centres undefined)	25*	5	-11	/	-2
COc1ccc(NC2=C(NCCO)C(=O)c3ccccc3C2=O)cc1	100	-4	60*	-6	4
CCn1cc(C(=O)N2CCN(c3ccccn3)CC2)c2cc(OC)c(OC)cc2c1=O	97	5	8	16	2
CCn1nnnc1NCc1ccc(OCc2c(F)cccc2Cl)c(OC)c1	102	12	-10	43*	-1
CCS(=O)(=O)C(C)(CCl)C(=O)Nc1ccc(C(=O)OC)cc1 (centres undefined)	97	5	+	3	0
CC(Oc1ccccc1)C(=O)NC1=NCCS1 (centres undefined)	95	33*	7	-7	0
O=S(=O)(CC=CCS(=O)(=O)c1ccccc1)c1ccccc1	91	6	-7	-8	4
C=CCn1c(=S)[nH]c2nc3c(cc2c1=O)CCCC3	70*	7	-1	1	-1
CC1(C(=O)NS(=O)(=O)c2cccc(C#N)c2)CCN1C(=O)Cc1ccc(Cl)cc1Cl (centres undefined)	85	2	/	-1	2
Cc1ccccc1N(C(=O)c1ccccn1)C(C(=O)NCc1ccccc1)c1cccnc1 (centres undefined)	92	6	-17	-5	0
COc1ccc(CCNC(=O)COC(=O)c2cncc(Br)c2)cc1OC	95	-4	3	56*	0
COc1ccc2c3c(n(C)c2c1)[C@H](CO)N(C)CC31CN(C(=O)c2ccccc2F)C1	/	/	/	-9	/
COCCn1c(-c2ccccc2)cnc1N	99	2	51*	2	5
CCOC(=O)c1cn(-c2ccccc2)nc1-c1ccncc1	83	4	2	40*	1
Cc1ccc(-c2ccc3c(c2)O[C@H](CN(C)C(=O)Nc2ccc(F)cc2)[C@H](C)CN([C@@H](C)CO)S3(=O)=O)cc1	/	/	5	1	/
O=C(C[C@H]1CC[C@@H]2NC[C@@H](O)COC[C@H]2O1)Nc1nccs1	/	/	4	/	/
CCC(=O)N=c1sc2cc([N+](=O)[O-])ccc2n1CCOC	95	0	-2	6	-1
COCC(=O)N1[C@@H](C#N)[C@@H](c2ccccc2C2=CCCCC2)[C@@H]1CO	/	/	/	6	/
NS(=O)(=O)c1ccc(NC2=CC(=O)C(=O)c3ccccc32)cc1	108	31*	27	/	-1
O=C(NCc1ccccc1)c1cccc(S(=O)(=O)N2CCCCC2)c1	96	31*	4	-23	0

Screening results: PubChem, several laboratories
